The results in this text go back to PubChem BioAssay (EPA / NIEHS).

Results filed as inconclusive are left out. Calls of active or inactive are those of the source. The calls were made as follows: active = hit-call score of the fitted dose curve at least 0.9, where 1 is the maximum; inconclusive = response in the unintended direction; inactive = score below 0.9.

This experiment in a line: ACEA_AR_agonist_AUC_viability: ACEA Biosciences xCELLigence Real-Time Cell Analysis on Androgen Receptor Agonism for Viability (AID 2283775). How it is done:
ACEA_AR_agonist is a cell-based, single-readout assay that uses 22Rv1, a human prostate cancer cell line, with measurements taken at 80 hours after chemical dosing in a 384-well plate, although TO5 and TO6 (mc0.srcf) used a 96-well plate. Differences in plate size can be ignored given data normalization.ACEA_AR_80hr is one of two assay component(s) measured or calculated from the ACEA_AR assay. It is designed to make measurements of real-time cell-growth kinetics, a form of growth reporter, as detected with electrical impedance signals by Real-Time Cell Electrode Sensor (RT-CES) technology.Data from the assay component ACEA_AR_AUC_viability was analyzed in the positive analysis fitting direction relative to DMSO as the negative control and baseline of activity. Using a type of growth reporter, loss-of-signal activity can be used to understand changes in the viability. Furthermore, this assay endpoint can be referred to as a secondary readout, because this assay has produced multiple assay endpoints where this one serves a viability function. To generalize the intended target to other relatable targets, this assay endpoint is annotated to the cell cycle intended target family, where the subfamily is cytotoxicity.
The xCELLigence system Multi-E-Plate stations were used to measure the time-dependent response to chemicals. Each compound was tested in an eight-point, 1:4 serial dilution series starting at a maximum final concentration of 100 uM. A maximum starting concentration of 0.5% DMSO was present in the 100 uM chemical samples and was diluted along with the test article dilution series. The screen was performed in biological duplicate using two separate, 96-well, E-Plates 96 for each dilution series (n = 2). Positive controls (MG132 and testosterone) and a negative control (assay media) were tested in quadruplicate on each testing plate. Then, 0.5% and 0.125% DMSO were tested in duplicates in each plate to serve as solvent controls for the 2 highest concentrations of testing compounds: 100 uM and 25 uM. Reference compounds were tested with 8 concentrations with 1:5 serial dilutions. All screening was carried out by ACEA Biosciences, Inc. (San Diego, CA). 22Rv1 cells purchased from ATCC were maintained in media supplemented with 10% fetal bovine serum (FBS). Before screening, 22Rv1 cells were preconditioned in assay medium. Cells were then detached and seeded in E-Plates 96 in assay medium. After overnight monitoring of growth once every hour, compounds were added to […] cells and remained in the medium until the end of the experiment. Cellular responses were then recorded once every 5 min for the first 5 h, and once every hour for an additional 100 h.
Regarding `COCCOCCC[Si](C)(O[Si](C)(C)C)O[Si](C)(C)C`, the compound was called inactive.
Regarding `N#Cc1ccccc1O`, the compound was classed as inactive.
On to `CCOC(OCC)OCC`, for which the result was inactive.
For the compound `CC(=O)CCC(C)C`, the outcome was inactive.
Turning to `CCCCC(CC)COC(=O)c1ccc(N(C)C)cc1` (stereo unspecified), the compound was called inactive.
For the compound `CC(C)Nc1ccc(NC(C)C)c2c1C(=O)c1ccccc1C2=O`, the call was inactive.
Still for that read-out and setting: for `Cc1ccc(O)c(-n2nc3ccccc3n2)c1` the value was “inactive”; for `CC(C)OC=O`, “inactive”.
Take `CCOC(=O)C1CC(=O)C(=C(O)C2CC2)C(=O)C1` (stereo unspecified): the call was inactive.
With `CCN=c1cc2oc3cc(NCC)c(C)cc3c(-c3ccccc3C(=O)OCC)c-2cc1C`, the concentration at half-maximal activity (AC50) was 13.8 nM (active).
Consider `CCc1cc(Cc2cc(CC)c(N)c(CC)c2)cc(CC)c1N`, for which the result was inactive.
Same read-out and setting: under `Cc1ccc([N+](=O)[O-])c(C)c1` stands “inactive”; under `CC(C)(C)c1cc(Cc2cc(C(C)(C)C)c(O)c(C(C)(C)C)c2)cc(C(C)(C)C)c1O`, “inactive”.
For the compound `CCCCCCCCCCCCCC[P+](CCCC)(CCCC)CCCC`, the half-maximal activity concentration (AC50) is 13.8 nM (active).
For the compound `O=C1C=CC(=O)N1c1ccccc1`, the call was inactive.
`CCN=C1C=CC(=C(c2ccc(N(CC)CC)cc2)c2ccc(N(CC)CC)cc2)c2ccccc21`: the call was inactive.
For `CCC(Cc1c(I)cc(I)c(N)c1I)C(=O)O` (stereo unspecified), the outcome was inactive.
`CCCCCCCCn1sc(Cl)c(Cl)c1=O`: the AC50 was 21300 nM (active).
In the case of `CCCCOC(=O)C(C)O` (stereo unspecified), the call was inactive.
On to `CCCCCCCCCCCCC[N+](C)(C)Cc1ccccc1`, for which the AC50 is 2990 nM (active).
For the compound `CCCCCCCCCc1ccc(OCCO)cc1`, the AC50 was 9260 nM (active).

Broadly, the AC50 is the midpoint of the concentration-response curve, whichever way the signal moves.
